Test [1] can be described thus: NCI Yeast Anticancer Drug Screen. Data for the rad50 strain (AID 155).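 Note: 0% = growth of vehicle-only cultures of the same strain.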 Conditions: S. cerevisiae rad50 strain growth inhibition, stronger effect = higher value. The method, boiled down: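 Growth of the mutant yeast was measured after compound exposure and referenced to vehicle-treated cultures.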
A short description of test [2]: NCI Yeast Anticancer Drug Screen. Data for the mec2-1 strain (AID 157). Conditions: S. cerevisiae mec2-1 strain, stronger effect = higher value. The procedure, abridged: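 Mutant yeast (mec2-1) grown with compound; growth inhibition relative to vehicle control reported.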
Test [3] in a line: NCI Yeast Anticancer Drug Screen. Data for the sgs1 mgt1 strain (AID 161).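 Note: 0% = growth of cultures given vehicle only.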 Conditions: S. cerevisiae sgs1 mgt1 strain, stronger effect = higher value. The procedure, abridged: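 Compounds are added to genetically altered yeast, and growth is compared with cultures given vehicle alone to give percent inhibition.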
Test [4] in a line: NCI Yeast Anticancer Drug Screen. Data for the cln2 rad14 strain (AID 165).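 Note: 0% = growth equal to vehicle treated cultures.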 Conditions: S. cerevisiae cln2 rad14 strain, stronger effect = higher value. The procedure, abridged:
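Readout is yeast growth inhibition versus vehicle-treated controls, using a strain with cln2 and rad14 alterations exposed to compound.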

Test [5] in a line: NCI Yeast Anticancer Drug Screen. Data for the bub3 strain (AID 167). Particulars: S. cerevisiae bub3 mutant strain, stronger effect = higher value. The method, boiled down: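 Whole-cell yeast assay. The mutant strain was incubated with compounds, and growth inhibition was determined by comparison with vehicle-treated cells.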
Test [6] is described as follows: NCI Yeast Anticancer Drug Screen. Data for the mlh1 rad18 strain (AID 175). Particulars: S. cerevisiae mlh1 rad18 strain growth inhibition, stronger effect = higher value. The method, boiled down:
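Genetically defined yeast (DNA repair-deficient) exposed to compounds; growth inhibition determined relative to vehicle.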

The mark [7] stands for this setting: at 5.0 µM (retest, dose inferred, filed as 0.5).
The mark [8] stands for this setting: at 50.0 µM (retest, dose inferred, filed as 5.0).

Our source for the growth inhibition values is PubChem BioAssay (NCI).

The structures appear in SMILES notation. “And” between values parts separate entries of the source, which are not always exact repeats. Identical values can stand only once. The panel holds about 79,000 compounds, 15% with a hit somewhere; the sample as a whole holds those more often. A structure can be active in one record and inactive in another. The source made the active and inactive calls. Cut-off read from the data, not from the text of the source: active = growth inhibition above about 70%; inactive = the rest.

For `CCCCCCCCCCCCN1C(=O)[N+](C)(C)N=C1[O-]`, the growth inhibition in test [1] (setting [7]) is 6% (inactive); in test [1] (setting [8]) it was 41% (inactive); in test [1] (at 50.0 µM), 98.7% (active); in test [2] (setting [7]), 4% (inactive); in test [2] (setting [8]) it was 49% (inactive); in test [2] (at 50.0 µM), 99.3% (active). The growth inhibition in test [3] (setting [7]) was 7% (inactive); in test [3] (setting [8]), 60% (inactive); in test [3] (at 50.0 µM), 99.1% (active); in test [4] (setting [7]), -4% (inactive); in test [4] (setting [8]), 21% (inactive); in test [4] (at 50.0 µM), 97.5% (active). The growth inhibition is 4% (inactive) in test [5] (setting [7]); 34% (inactive) in test [5] (setting [8]); 98.9% (active) in test [5] (at 50.0 µM); 4% (inactive) in test [6] (setting [7]); 49% (inactive) in test [6] (setting [8]); 99.1% (active) in test [6] (at 50.0 µM).

On to `O/N=C/c1cc(I)c(O)c(I)c1`, for which the growth inhibition in test [1] (setting [7]) is 99% (active); in test [1] (setting [8]), 98% (active); in test [1] (at 50.0 µM) it was 98.8% (active); in test [2] (setting [7]) it was 97% (active); in test [2] (setting [8]) it was 99% (active); in test [2] (at 50.0 µM), 98.2% (active). The growth inhibition in test [3] (setting [7]) was 99% (active); in test [3] (setting [8]), 99% (active); in test [3] (at 50.0 µM), 98.8% (active); in test [4] (setting [7]) it was 99% (active); in test [4] (setting [8]), 98% (active); in test [4] (at 50.0 µM), 98.3% (active). Also, the growth inhibition was 99% (active) in test [5] (setting [7]); 99% (active) in test [5] (setting [8]); 98.8% (active) in test [5] (at 50.0 µM); 98% (active) in test [6] (setting [7]); 98% (active) in test [6] (setting [8]); 98.5% (active) in test [6] (at 50.0 µM).

In the case of `N#Cc1c(-c2ccccc2)cc(-c2ccccc2)n(C2OC(CO)C(O)C(O)C2O)c1=S` (centres undefined), the growth inhibition was -4% (inactive) and 0% (inactive) in test [1] (setting [7]); 4% (inactive) and -12% (inactive) in test [1] (setting [8]); 93% (active) and 32.5% (inactive) in test [1] (at 50.0 µM); -7% (inactive) and -4% (inactive) in test [2] (setting [7]); -19% (inactive) and -15% (inactive) in test [2] (setting [8]); 40.9% (inactive) and -23.4% (inactive) in test [2] (at 50.0 µM). Also, the growth inhibition in test [3] (setting [7]) is -14% (inactive) and 4% (inactive); in test [3] (setting [8]), 10% (inactive) and 8% (inactive); in test [3] (at 50.0 µM), 4% (inactive) and -26.1% (inactive); in test [4] (setting [7]), 10% (inactive) and -1% (inactive); in test [4] (setting [8]) it was 22% (inactive) and 18% (inactive); in test [4] (at 50.0 µM), -35% (inactive) and -38.9% (inactive). In addition, the growth inhibition was -1% (inactive) and 10% (inactive) in test [5] (setting [7]); 11% (inactive) and 4% (inactive) in test [5] (setting [8]); 53.6% (inactive) and -49.4% (inactive) in test [5] (at 50.0 µM); 9% (inactive) and 1% (inactive) in test [6] (setting [7]); 8% (inactive) and -7% (inactive) in test [6] (setting [8]); 60.5% (inactive) and 1% (inactive) in test [6] (at 50.0 µM).

Consider `CN(C)c1ccc(/C=C/c2cc[n+](C)c3ccccc23)cc1`, for which the growth inhibition was -3% (inactive) and -12% (inactive) in test [1] (setting [7]); 81% (active) and 53% (inactive) in test [1] (setting [8]); 95.3% (active) and 71.3% (active) in test [1] (at 50.0 µM); 0% (inactive) and -25% (inactive) in test [2] (setting [7]); 93% (active) and 83% (active) in test [2] (setting [8]); 97.9% (active) and 86.2% (active) in test [2] (at 50.0 µM). In addition, the growth inhibition is 3% (inactive) and -10% (inactive) in test [3] (setting [7]); 92% (active) and 88% (active) in test [3] (setting [8]); 93.7% (active) and 83.4% (active) in test [3] (at 50.0 µM); -2% (inactive) and -5% (inactive) in test [4] (setting [7]); 89% (active) and 57% (inactive) in test [4] (setting [8]); 96.6% (active) and 66.7% (inactive) in test [4] (at 50.0 µM). Moreover, the growth inhibition in test [5] (setting [7]) was -3% (inactive) and -17% (inactive); in test [5] (setting [8]), 85% (active) and 83% (active); in test [5] (at 50.0 µM), 97.5% (active) and 82.8% (active); in test [6] (setting [7]), -8% (inactive) and -21% (inactive); in test [6] (setting [8]) it was 93% (active) and 80% (active); in test [6] (at 50.0 µM) it was 97.7% (active).

As for `CCCCCCCCC(Sc1n[nH]c(=O)[nH]c1=O)C(=O)OCC` (centres undefined), the growth inhibition is 4% (inactive) in test [1] (setting [7]); 35% (inactive) in test [1] (setting [8]); 85.5% (active) in test [1] (at 50.0 µM); 1% (inactive) in test [2] (setting [7]); 70% (active) in test [2] (setting [8]); 89.7% (active) in test [2] (at 50.0 µM). The growth inhibition in test [3] (setting [7]) is 4% (inactive); in test [3] (setting [8]) it was 29% (inactive); in test [3] (at 50.0 µM), 91.6% (active); in test [4] (setting [7]), 1% (inactive); in test [4] (setting [8]), 88% (active); in test [4] (at 50.0 µM), 84.8% (active). The growth inhibition was -4% (inactive) in test [5] (setting [7]); 88% (active) in test [5] (setting [8]); 88.5% (active) in test [5] (at 50.0 µM); 3% (inactive) in test [6] (setting [7]); 48% (inactive) in test [6] (setting [8]); 89.5% (active) in test [6] (at 50.0 µM).

Consider `O=C(Nc1ccc(Cl)cc1)c1ccccc1O`, for which the growth inhibition is 2% (inactive) in test [1] (setting [7]); 8% (inactive) in test [1] (setting [8]); 92.6% (active) and 4.9% (inactive) in test [1] (at 50.0 µM); 2% (inactive) in test [2] (setting [7]); 11% (inactive) in test [2] (setting [8]); 94.7% (active) and -13.8% (inactive) in test [2] (at 50.0 µM). The growth inhibition in test [3] (setting [7]) was 1% (inactive); in test [3] (setting [8]) it was 33% (inactive); in test [3] (at 50.0 µM), 89% (active) and -5.25% (inactive); in test [4] (setting [7]) it was 3% (inactive); in test [4] (setting [8]) it was 6% (inactive); in test [4] (at 50.0 µM), 85.2% (active) and -12.8% (inactive). Moreover, the growth inhibition in test [5] (setting [7]) was 8% (inactive); in test [5] (setting [8]) it was 13% (inactive); in test [5] (at 50.0 µM), 90.8% (active) and 3.8% (inactive); in test [6] (setting [7]) it was 4% (inactive); in test [6] (setting [8]), 9% (inactive); in test [6] (at 50.0 µM), 97.2% (active) and -0.55% (inactive).

`CC(=O)OC1CCC2(C)C(CCC3C4CCC(OC(C)=O)C4(C)CCC32)O1` (centres undefined): the growth inhibition in test [1] (setting [7]) is -3% (inactive); in test [1] (setting [8]), 79% (active); in test [1] (at 50.0 µM), 36.2% (inactive); in test [2] (setting [7]), 5% (inactive); in test [2] (setting [8]), 95% (active); in test [2] (at 50.0 µM) it was 15.1% (inactive). Besides, the growth inhibition in test [3] (setting [7]) was -23% (inactive); in test [3] (setting [8]), 70% (active); in test [3] (at 50.0 µM), 43.6% (inactive); in test [4] (setting [7]) it was -6% (inactive); in test [4] (setting [8]), 41% (inactive); in test [4] (at 50.0 µM), 15% (inactive). In addition, the growth inhibition in test [5] (setting [7]) is -2% (inactive); in test [5] (setting [8]), 66% (inactive); in test [5] (at 50.0 µM) it was 11.3% (inactive); in test [6] (setting [7]), 6% (inactive); in test [6] (setting [8]), 93% (active); in test [6] (at 50.0 µM), 24.4% (inactive).

Consider `CCCCC(O)CC` (centres undefined), for which the growth inhibition in test [1] (setting [7]) is -6% (inactive); in test [1] (setting [8]), 0% (inactive); in test [1] (at 50.0 µM), -10% (inactive) and 9.8% (inactive); in test [2] (setting [7]) it was -8% (inactive); in test [2] (setting [8]), -3% (inactive); in test [2] (at 50.0 µM), -42.2% (inactive) and 12.4% (inactive). In addition, the growth inhibition was -2% (inactive) in test [3] (setting [7]); 1% (inactive) in test [3] (setting [8]); 11.6% (inactive) and 27.9% (inactive) in test [3] (at 50.0 µM); -3% (inactive) in test [4] (setting [7]); -1% (inactive) in test [4] (setting [8]); 4.65% (inactive) and 48.2% (inactive) in test [4] (at 50.0 µM). For the same compound, the growth inhibition was -6% (inactive) in test [5] (setting [7]); 0% (inactive) in test [5] (setting [8]); -5.95% (inactive) and 1.55% (inactive) in test [5] (at 50.0 µM); -4% (inactive) in test [6] (setting [7]); 0% (inactive) in test [6] (setting [8]); 0.4% (inactive) and -1.7% (inactive) in test [6] (at 50.0 µM).
